In PubChem BioAssay (EPA / NIEHS):
“And” between values parts separate entries of the source, which are not always exact repeats. Identical values can stand only once. The source holds several records for some structures; these can differ, active in one and inactive in another. The source made the active and inactive calls. The calls were made as follows: active = hit-call score of the fitted dose curve at least 0.9, where 1 is the maximum; inactive = score below 0.9.

Read-out: Thrombomodulin, THBD (gene 7056)
Experiment: BSK_3C_Thrombomodulin: BioMAP Diversity Plus: 3C Assay for Thrombomodulin Biomarker Activity (AID 2283029)
Settings: primary human endothelial cells (HUVEC); actives raise or lower the signal
Method: BSK_3C is a cell-based, multiplexed-readout assay that uses umbilical vein endothelium, a human vascular primary cell, with measurements taken at 24 hours after chemical dosing in a 96-well plate.BSK_3C_Thrombomodulin is an assay component measured in the BSK_3C assay. It measures Thrombomodulin antibody related to regulation of gene expression using ELISA technology.Data from the assay component BSK_3C_Thrombomodulin was analyzed into 1 assay endpoint. This assay endpoint, BSK_3C_Thrombomodulin, was analyzed with bidirectional fitting relative to DMSO as the negative control and baseline of activity. Using a type of binding reporter, gain or loss-of-signal activity can be used to understand changes in the signaling as they relate to the gene THBD. Furthermore, this assay endpoint can be referred to as a primary readout, because this assay has produced multiple assay endpoints where this one serves a signaling function. To generalize the intended target to other relatable targets, this assay endpoint is annotated to the gpcr intended target family, where the subfamily is rhodopsin-like receptor.
The levels of cell surface (or secreted, indicated by the prefix "s") biomarker endpoints were measured by ELISA. Overt cytotoxicity to cells in confluent adherent cultures (all systems other than the BT system) was assessed by measuring total protein levels using sulforhodamine B (SRB) staining in parallel cultures at the time of biomarker measurements, indicated as SRB endpoints. For proliferation assays for adherent cell types, individual cell types are cultured at sub-confluence and relative cell numbers quantified by SRB staining at time points optimized for each system (48 h: 3C and CASM3C systems; 72 h: BT and HDF3CGF systems; 96 h: SAg system). SRB was performed by staining cells with 0.1% SRB after fixation with 10% TCA and reading wells at 560 nm.Viability and proliferation of PBMC (T cells) was quantified by Alamar Blue reduction for the SAg and BT systems. For PBMC viability (referred to as PBMC Cytotoxicity within the assay endpoint names), cells were plated (75,000/well in a 96-well plate) and then chemical samples added for 1 h before addition of activators, SEB and TSST-1 (20 ng/mL final concentration each). Cells were incubated for 90 h. Then, Alamar Blue (20 uL/well) (Invitrogen, Cat DAL1100) was added for 6 h, and the plates were read with a fluorescence microplate reader at 546/580 nm (excitation/emission). For PBMC proliferation, cells were plated and activated as above but incubated for only 16 h prior to addition of Alamar Blue. Plates were read after 6 h.

| SMILES | AC50 | outcome |
| --- | --- | --- |
| O=S(=O)(Cl)C(F)(F)C(F)(F)C(F)(F)C(F)(F)C(F)(F)C(F)(F)C(F)(F)C(F)(F)F | 30 µM (active) and 44.8 µM (active) |  |
| Cc1cc(C)c(O)c(C(C)(C)C)c1 | 33.9 µM (active) |  |
| C=C(C)C(=O)OCC(F)(F)C(F)(F)C(F)(F)C(F)F | 21.8 µM (active) | inactive |
| O=C(O)CCC(F)(F)C(F)(F)C(F)(F)F |  | inactive |
| O=C(F)C1(F)C(F)(F)C(F)(F)C(F)(F)C(F)(F)C1(F)F |  | inactive |
| NC(=O)C(F)(F)C(F)(F)C(F)(F)C(F)F |  | inactive |
| O=S(=O)(O)CCC(F)(F)C(F)(F)C(F)(F)C(F)(F)C(F)(F)C(F)(F)C(F)(F)C(F)(F)F |  | inactive |
| CNS(=O)(=O)C(F)(F)C(F)(F)C(F)(F)C(F)(F)C(F)(F)C(F)(F)C(F)(F)C(F)(F)F |  | inactive |
| C=CC(=O)OCC(F)(F)C(F)(F)C(F)(F)C(F)(F)C(F)(F)C(F)(F)C(F)(F)C(F)F | 5.95 µM (active) and 19.2 µM (active) |  |
| O=C(O)CCC(F)(F)C(F)(F)C(F)(F)C(F)(F)C(F)(F)C(F)(F)C(F)(F)F |  | inactive |
| O=C(Cl)C(F)(F)C(F)(F)C(F)(F)C(F)(F)C(F)(F)C(F)(F)F |  | inactive |
| FC(F)(F)C(F)(F)C(F)(F)CC1CO1 (stereo not given) |  | inactive |
| Cc1cnccn1 |  | inactive |
| O=C=NCc1cccc(CN=C=O)c1 |  | inactive |
| CCN(CC)c1ccc(C=O)cc1 |  | inactive |
| C=CC(=O)OCCC(F)(F)C(F)(F)C(F)(F)C(F)(F)F | 6.34 µM (active) and 21.1 µM (active) |  |
| OCC(F)(F)C(F)(F)C(F)(F)CO |  | inactive |
| O=C(O)C(F)(F)C(F)(F)C(F)(F)C(F)(F)C(F)(F)C(F)(F)C(F)F |  | inactive |
| CN(C(=O)C(F)(F)C(F)(F)C(F)(F)F)[Si](C)(C)C |  | inactive |

| SMILES | AC50 | outcome |
| --- | --- | --- |
| O=C1c2c(O)ccc(Nc3ccc(CCO)cc3)c2C(=O)c2c([N+](=O)[O-])ccc(O)c21 | 10.7 µM (active) |  |
| Nc1cc([N+](=O)[O-])cc(Cl)c1O |  | inactive |
| CC(C)(C)c1cc(CCC(=O)NCCCCCCNC(=O)CCc2cc(C(C)(C)C)c(O)c(C(C)(C)C)c2)cc(C(C)(C)C)c1O |  | inactive |
| OCC(F)(F)C(F)(F)C(F)(F)C(F)(F)C(F)(F)C(F)(F)C(F)(F)C(F)(F)CO |  | inactive |
| NC(=O)C(F)(F)C(F)(F)C(F)(F)F | 5.95 µM (active) | inactive |
| O=C(O)C(F)(F)C(F)(F)C(F)(F)OC(F)(F)F | 5.95 µM (active) | inactive |
| CCOC(=O)CC(=O)C(F)(F)C(F)(F)F |  | inactive |
| Cc1ccc(O)c(-n2nc3ccccc3n2)c1 |  | inactive |
| CC(C)CCCC(C)CCO (stereo not given) |  | inactive |
| O=C(Cl)C(F)(F)C(F)(F)C(F)(F)C(F)(F)C(F)(F)C(F)(F)C(F)(F)F |  | inactive |
| Brc1nc2ccccc2s1 |  | inactive |
| Cc1cc(O)c(C(C)(C)C)cc1C(C)(C)C | 4.96 µM (active) |  |
| O=C1C=CC(=O)N1c1ccc(Cc2ccc(N3C(=O)C=CC3=O)cc2)cc1 | 11.3 µM (active) |  |
| O=C(O)C(F)(F)C(F)(F)C(F)(F)OC(F)(C(F)(F)F)C(F)(F)F |  | inactive |
| OCC(O)CC(F)(F)C(F)(F)C(F)(F)C(F)(F)C(F)(F)C(F)(F)C(F)(F)C(F)(F)F (stereo not given) |  | inactive |
| OCC(F)(F)C(F)(F)C(F)(F)C(F)(F)C(F)(F)C(F)(F)CO |  | inactive |
| OCCCC(F)(F)C(F)(F)C(F)(F)C(F)(F)C(F)(F)C(F)(F)C(F)(F)C(F)(F)F | 43.7 µM (active) and 56.3 µM (active) |  |
| CCN(CC)c1ccc(N=Nc2ccccc2)cc1 |  | inactive |
